Compounds without any hit were thinned out: in the full panel of roughly 83,000, 20% have a hit.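 Single-dose data. Exposure time 48 hours. Values below 10 considered active.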 Active and inactive are the calls of the source.
Key:
Test in all cases: NCI-60 one-dose screen, 48 h (100 = growth as untreated, 0 = no growth, -100 = all killed)
Details in all cases: 10 µM
SR leukemia = system: SR leukemia
RPMI-8226 leukemia = system: RPMI-8226 leukemia
OVCAR-8 ovarian = system: OVCAR-8 ovarian
OVCAR-4 ovarian = system: OVCAR-4 ovarian
SK-OV-3 ovarian = system: SK-OV-3 ovarian
IGROV1 ovarian = system: IGROV1 ovarian
OVCAR-3 ovarian = system: OVCAR-3 ovarian
HS 578T breast = system: HS 578T breast
NCI/ADR-RES ovarian = system: NCI/ADR-RES ovarian
T-47D breast = system: T-47D breast
BT-549 breast = system: BT-549 breast
MDA-MB-435 melanoma = system: MDA-MB-435 melanoma
SW-620 colon = system: SW-620 colon
MCF7 breast = system: MCF7 breast
HCT-116 colon = system: HCT-116 colon
HCC-2998 colon = system: HCC-2998 colon
KM12 colon = system: KM12 colon
OVCAR-5 ovarian = system: OVCAR-5 ovarian

Measured: growth

COc1ccc(C2C=C(c3ccc(Cl)cc3)N=C3SC=CN32)c(Br)c1 (configuration not stated)
inactive: SR leukemia 59.2% | RPMI-8226 leukemia 52.3% | OVCAR-8 ovarian 67.3% | OVCAR-4 ovarian 80.9% | SK-OV-3 ovarian 117% | IGROV1 ovarian 98.1% | OVCAR-3 ovarian 60.5% | HS 578T breast 94.8% | NCI/ADR-RES ovarian 89.9% | T-47D breast 71.8% | BT-549 breast 96.7% | MDA-MB-435 melanoma 69.2% | SW-620 colon 91.3% | MCF7 breast 75.3% | HCT-116 colon 54% | HCC-2998 colon 86.9% | KM12 colon 62.3%

O=[N+]([O-])c1ccc(-c2nc(Cl)c3c(n2)CCCC3)o1
inactive: SR leukemia 44.7% | RPMI-8226 leukemia 85.3% | OVCAR-8 ovarian 85% | OVCAR-4 ovarian 89.6% | SK-OV-3 ovarian 108% | IGROV1 ovarian 89.3% | OVCAR-3 ovarian 108% | HS 578T breast 86.8% | T-47D breast 89.9% | BT-549 breast 83.1% | MDA-MB-435 melanoma 87.6% | SW-620 colon 56.8% | MCF7 breast 46.9% | HCT-116 colon 55.2% | HCC-2998 colon 92.4% | KM12 colon 96.5%

C#CCNCCN1C(=O)c2ccc3c4c(ccc(c24)C1=O)C(=O)N(CCNCC#C)C3=O
inactive: SR leukemia 13.9% | RPMI-8226 leukemia 45.3% | OVCAR-8 ovarian 32% | SK-OV-3 ovarian 70.3% | IGROV1 ovarian 36.9% | HS 578T breast 64% | NCI/ADR-RES ovarian 45.1% | T-47D breast 54.8% | SW-620 colon 26.9% | MCF7 breast 14.9% | HCC-2998 colon 13.2% | KM12 colon 30.9%
active: OVCAR-4 ovarian -34.7% | OVCAR-3 ovarian 5.29% | MDA-MB-435 melanoma -35.8% | HCT-116 colon -10.7%

COc1cc(C2=Nc3c/c(=C\c4c(O)[nH]c5ccc(Cl)cc45)ccc3=N2)cc(OC)c1OC
active: SR leukemia -18% | OVCAR-8 ovarian -71.4% | OVCAR-4 ovarian -83.1% | HS 578T breast -43.3% | BT-549 breast -28.2% | MDA-MB-435 melanoma -65.7% | SW-620 colon -48.2% | MCF7 breast -41.8% | HCT-116 colon -51.4% | KM12 colon 5.27%
inactive: RPMI-8226 leukemia 16.3% | SK-OV-3 ovarian 85.7% | IGROV1 ovarian 49% | OVCAR-3 ovarian 17.3% | NCI/ADR-RES ovarian 52.2% | T-47D breast 48.5% | HCC-2998 colon 66.3%

CC(=O)c1ccc(NCn2nc(-c3ccc(Cl)cc3)oc2=S)cc1
inactive: SR leukemia 85.1% | RPMI-8226 leukemia 105% | OVCAR-8 ovarian 105% | OVCAR-4 ovarian 113% | SK-OV-3 ovarian 94.4% | OVCAR-3 ovarian 108% | HS 578T breast 96.2% | NCI/ADR-RES ovarian 101% | T-47D breast 80% | BT-549 breast 99.1% | MDA-MB-435 melanoma 105% | SW-620 colon 104% | MCF7 breast 95.7% | HCT-116 colon 93.3% | HCC-2998 colon 99.7% | KM12 colon 93.1%

CC(C)/C=N/NC(N)=S
active: MCF7 breast 8.48% | HCT-116 colon 8.16%
inactive: SR leukemia 51.9% | RPMI-8226 leukemia 60.4% | OVCAR-8 ovarian 62.9% | OVCAR-4 ovarian 46.1% | SK-OV-3 ovarian 110% | IGROV1 ovarian 34% | OVCAR-3 ovarian 53% | HS 578T breast 90.7% | NCI/ADR-RES ovarian 75% | T-47D breast 45.6% | BT-549 breast 105% | MDA-MB-435 melanoma 86.4% | SW-620 colon 76.4% | HCC-2998 colon 96.4% | KM12 colon 112%

CCCCNC(=O)Oc1ccc(/C(=C(\C)c2ccc(OC)cc2)c2ccc(OCCN3CCCCC3)cc2)cc1
active: SR leukemia -22.9%
inactive: RPMI-8226 leukemia 29% | OVCAR-5 ovarian 74.9% | OVCAR-4 ovarian 64.8% | SK-OV-3 ovarian 66.7% | IGROV1 ovarian 64.7% | OVCAR-3 ovarian 73.6% | HS 578T breast 48.5% | NCI/ADR-RES ovarian 68.2% | T-47D breast 32.4% | BT-549 breast 52% | MDA-MB-435 melanoma 59.8% | SW-620 colon 40.5% | MCF7 breast 24.2% | HCT-116 colon 29.4% | HCC-2998 colon 72.8% | KM12 colon 45.4%

OC(CNC1CCCC1)Cn1c2ccccc2c2ccccc21 (configuration not stated)
active: SR leukemia -32.5% | RPMI-8226 leukemia 1.44% | T-47D breast -1.44% | MDA-MB-435 melanoma -2.91% | SW-620 colon -25.5% | MCF7 breast -66.2% | HCT-116 colon -37.3% | HCC-2998 colon 1.39%
inactive: OVCAR-8 ovarian 24.2% | OVCAR-4 ovarian 36.2% | SK-OV-3 ovarian 59.7% | IGROV1 ovarian 30.9% | OVCAR-3 ovarian 36.4% | HS 578T breast 63.6% | NCI/ADR-RES ovarian 15.1% | BT-549 breast 53.8% | KM12 colon 21.6%

Cc1nc2ccc(-n3c(-c4ccc(Cl)cc4)nc4ccccc4c3=O)cc2n1Cc1ccccc1
inactive: SR leukemia 86.7% | RPMI-8226 leukemia 64.6% | OVCAR-8 ovarian 93.4% | OVCAR-4 ovarian 90.7% | SK-OV-3 ovarian 87.3% | OVCAR-3 ovarian 99.6% | HS 578T breast 101% | NCI/ADR-RES ovarian 94.9% | T-47D breast 78.8% | BT-549 breast 83.3% | MDA-MB-435 melanoma 97.2% | SW-620 colon 93.7% | MCF7 breast 85% | HCT-116 colon 93% | HCC-2998 colon 107% | KM12 colon 97.8%

COc1ccc(C(=O)n2nc(CC(=O)NCc3ccccc3)nc2N)cc1
inactive: SR leukemia 93.6% | RPMI-8226 leukemia 117% | OVCAR-8 ovarian 115% | OVCAR-4 ovarian 105% | SK-OV-3 ovarian 107% | IGROV1 ovarian 93.7% | OVCAR-3 ovarian 118% | HS 578T breast 103% | NCI/ADR-RES ovarian 112% | T-47D breast 105% | BT-549 breast 102% | MDA-MB-435 melanoma 109% | SW-620 colon 105% | MCF7 breast 99.1% | HCT-116 colon 99.5% | HCC-2998 colon 104% | KM12 colon 116%

N#CC1C=Cc2c(ccc3ccccc23)N1C(=O)c1ccccc1 (configuration not stated)
active: SK-OV-3 ovarian 4.99% | OVCAR-3 ovarian -56.5% | HS 578T breast -8.86% | NCI/ADR-RES ovarian -21.8% | MDA-MB-435 melanoma -31.4% | KM12 colon -6.86%
inactive: SR leukemia 13.9% | RPMI-8226 leukemia 38.1% | OVCAR-8 ovarian 25.7% | OVCAR-4 ovarian 45.2% | IGROV1 ovarian 26% | T-47D breast 56.7% | BT-549 breast 33.5% | SW-620 colon 21.8% | MCF7 breast 21.5% | HCT-116 colon 12% | HCC-2998 colon 10.3%

CN(C)CCCN1c2ccccc2Sc2ccc(C(F)(F)F)cc21
active: SR leukemia -42.3% | OVCAR-3 ovarian 8.18% | T-47D breast 5.93% | MDA-MB-435 melanoma -39.3% | SW-620 colon 9.61% | MCF7 breast -39.7% | HCT-116 colon 1.99% | HCC-2998 colon -65.9% | KM12 colon 0.137%
inactive: RPMI-8226 leukemia 22.5% | OVCAR-8 ovarian 44.4% | OVCAR-4 ovarian 44.4% | SK-OV-3 ovarian 20.2% | IGROV1 ovarian 17% | HS 578T breast 27% | NCI/ADR-RES ovarian 10.4% | BT-549 breast 25.7%

CC(C)(C)CC(C)(C)c1ccc(O)c(Cc2ccc(Cl)cc2Cl)c1
active: SR leukemia -57.5% | RPMI-8226 leukemia -10.7% | OVCAR-8 ovarian -43.4% | OVCAR-4 ovarian -86.5% | SK-OV-3 ovarian -86.6% | IGROV1 ovarian -82.8% | OVCAR-3 ovarian -93.7% | HS 578T breast -23% | NCI/ADR-RES ovarian -81.1% | T-47D breast -72.9% | BT-549 breast -95.1% | MDA-MB-435 melanoma -81.1% | SW-620 colon -84.9% | MCF7 breast -88.9% | HCT-116 colon -91.8% | HCC-2998 colon -89.1% | KM12 colon -88.5%

COc1ccc(-c2nnc(COc3ccc(NC(=O)Nc4ccccc4)cc3F)o2)cc1
inactive: SR leukemia 36.1% | RPMI-8226 leukemia 51.3% | OVCAR-8 ovarian 96.1% | OVCAR-4 ovarian 75.7% | SK-OV-3 ovarian 99.1% | IGROV1 ovarian 99.2% | HS 578T breast 82% | NCI/ADR-RES ovarian 97.4% | T-47D breast 62.1% | BT-549 breast 79.6% | MDA-MB-435 melanoma 92.3% | SW-620 colon 102% | MCF7 breast 90.3% | HCT-116 colon 69.8% | HCC-2998 colon 103% | KM12 colon 68.5%
active: OVCAR-3 ovarian 2.7%

Cc1cccc2c1O/C(=C\c1ncc([N+](=O)[O-])n1C)C2=O
inactive: T-47D breast 89.7%
active: SR leukemia 9.3% | RPMI-8226 leukemia -13% | OVCAR-8 ovarian -21.3% | OVCAR-4 ovarian -2.81% | SK-OV-3 ovarian -17.5% | IGROV1 ovarian -18.1% | OVCAR-3 ovarian -12.2% | HS 578T breast -23.9% | NCI/ADR-RES ovarian 2.37% | BT-549 breast -53.7% | MDA-MB-435 melanoma -54.1% | SW-620 colon -11.6% | MCF7 breast 2.72% | HCT-116 colon -66.6% | HCC-2998 colon -73.1% | KM12 colon -50.6%

Cc1ccc(S(=O)(=O)Nc2cccc3[nH]c(C(F)(F)F)nc23)cc1
active: RPMI-8226 leukemia -3.69% | SK-OV-3 ovarian 4.74% | OVCAR-3 ovarian 4.74% | NCI/ADR-RES ovarian 4.81% | MDA-MB-435 melanoma -31.5%
inactive: SR leukemia 10.8% | OVCAR-8 ovarian 31% | OVCAR-4 ovarian 36% | IGROV1 ovarian 51.4% | HS 578T breast 24.4% | T-47D breast 47.2% | SW-620 colon 18.6% | MCF7 breast 13.2% | HCT-116 colon 23.8% | HCC-2998 colon 28.1% | KM12 colon 21%
